Assay results reported in the supplement of paper PMC10849652.
Of roughly 7,900 targets only a part is listed; those with a hit were picked by preference. About 0.6% of all pairs of compound and target were hits.

Key:
Experiment in all cases: log2 fold change, soluble protein after heating vs DMSO (PISA); higher = thermal stabilisation; K562 cells, 10 uM, 30 min; active = over 0.2 and 3.5 SD of the protein, either way, in both replicates (recomputed)
[1] = compound: CC1=C(SC2=C1C(=N[C@H](C3=NN=C(N32)C)CC(=O)N)C4=CC=C(C=C4)Cl)C
Procedure, shortened: (§1)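 K562 cells (2×10^6 cells/mL) were treated with 10 μM compound for 30 min, and aliquots were heated for 3 min over 48°C-58°C. Pooled aliquots were extracted in PBS with 0.5% NP-40 at 4°C, and the supernatant after 21,000xg for 90 min was measured by TMTpro 16plex LC-MS/MS with channel sums equalised. Reported thermal stability, relative to control samples and from duplicates, is a log2 fold change.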

[2] = compound: c1ccc([C@@H]2C[C@H]2NC2CCNCC2)cc1
Procedure, shortened: as §1

[3] = compound: CC1=C2C(=CC=C1)N=C(N(C2=O)C3=CC=CC=C3C)CN4C=NC5=C(N=CN=C54)N
Procedure, shortened: as §1

[4] = compound: Cc1sc2c(c1C)C(c1ccc(Cl)cc1)=N[C@@H](CC(=O)OC(C)(C)C)c1nnc(C)n1-2
Procedure, shortened: as §1

[5] = compound: C1=CC=C(C=C1)[C@H](COC2=CC3=C(C=C2)NC(=O)N3)NC(=O)C4=CC=CN(C4=O)CC5=CC(=C(C=C5)F)F
Procedure, shortened: as §1

Measured: log2 fold change

PSMD8 (UniProt K7EK21)
inactive: [1] -0.11 | [2] 0.188

PEX5 isoform 4 (UniProt P50542)
inactive: [1] -0.147 | [3] 0.043 | [4] 0.059 | [2] 0.006

PCBP2 isoform 3 (UniProt Q15366)
Chain of UniProt Q15366 (Q15366 whole entry, looked up): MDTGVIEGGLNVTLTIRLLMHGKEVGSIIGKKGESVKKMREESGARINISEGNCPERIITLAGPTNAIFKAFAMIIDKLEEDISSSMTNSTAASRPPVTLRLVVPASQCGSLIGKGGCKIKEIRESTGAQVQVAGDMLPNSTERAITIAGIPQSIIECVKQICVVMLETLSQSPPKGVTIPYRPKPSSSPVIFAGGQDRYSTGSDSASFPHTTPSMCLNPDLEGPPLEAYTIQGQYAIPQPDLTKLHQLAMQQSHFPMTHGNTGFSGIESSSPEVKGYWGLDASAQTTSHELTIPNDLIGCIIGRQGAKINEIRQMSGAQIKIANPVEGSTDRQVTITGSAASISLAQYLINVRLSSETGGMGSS
inactive: [5] -0.051 | [1] 0.016 | [3] 0.055 | [4] -0.029 | [2] 0.005

PRR14L (UniProt Q5THK1)
inactive: [1] -0.052 | [3] 0.312 | [4] 0.042 | [2] 0.103

PUM1 (UniProt Q14671)
Chain of UniProt Q14671 (Q14671 whole entry, looked up): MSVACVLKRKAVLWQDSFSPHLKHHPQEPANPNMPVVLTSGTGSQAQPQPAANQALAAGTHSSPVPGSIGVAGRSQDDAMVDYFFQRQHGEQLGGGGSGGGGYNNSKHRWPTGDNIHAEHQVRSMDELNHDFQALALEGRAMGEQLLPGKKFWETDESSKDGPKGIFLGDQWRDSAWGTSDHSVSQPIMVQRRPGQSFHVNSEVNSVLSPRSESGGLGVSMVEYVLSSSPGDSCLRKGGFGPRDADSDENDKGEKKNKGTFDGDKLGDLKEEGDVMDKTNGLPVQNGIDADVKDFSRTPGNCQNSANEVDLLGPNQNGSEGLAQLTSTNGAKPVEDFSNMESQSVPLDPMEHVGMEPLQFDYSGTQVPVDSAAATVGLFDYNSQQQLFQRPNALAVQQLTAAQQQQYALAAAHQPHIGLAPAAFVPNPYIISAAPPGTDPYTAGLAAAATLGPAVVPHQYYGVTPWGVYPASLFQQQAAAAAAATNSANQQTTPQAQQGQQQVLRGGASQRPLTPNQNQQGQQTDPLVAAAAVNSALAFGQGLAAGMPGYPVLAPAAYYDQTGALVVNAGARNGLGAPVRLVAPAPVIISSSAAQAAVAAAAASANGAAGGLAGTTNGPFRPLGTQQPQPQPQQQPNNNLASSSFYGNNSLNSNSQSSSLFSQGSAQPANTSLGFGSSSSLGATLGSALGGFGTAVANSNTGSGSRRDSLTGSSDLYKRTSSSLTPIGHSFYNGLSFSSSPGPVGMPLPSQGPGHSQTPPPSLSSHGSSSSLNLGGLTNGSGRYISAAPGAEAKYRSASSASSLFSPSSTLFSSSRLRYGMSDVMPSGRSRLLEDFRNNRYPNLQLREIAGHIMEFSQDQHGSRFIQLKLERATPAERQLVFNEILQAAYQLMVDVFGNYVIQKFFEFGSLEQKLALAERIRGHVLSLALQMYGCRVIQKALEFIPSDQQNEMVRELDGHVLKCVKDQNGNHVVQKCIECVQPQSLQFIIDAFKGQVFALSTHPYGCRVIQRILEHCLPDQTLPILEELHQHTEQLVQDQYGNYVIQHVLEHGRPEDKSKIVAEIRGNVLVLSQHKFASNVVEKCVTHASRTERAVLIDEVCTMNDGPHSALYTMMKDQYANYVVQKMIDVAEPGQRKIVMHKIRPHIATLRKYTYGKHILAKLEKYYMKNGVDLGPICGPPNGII
inactive: [1] 0.116 | [4] 0.059 | [2] -0.094

PHKA1 (UniProt P46020)
inactive: [5] 0.028 | [1] -0.078 | [4] 0.103 | [2] 0.011

PAN2 (UniProt Q504Q3)
inactive: [5] -0.298 | [3] 0.053

PCNX1 (UniProt Q96RV3)
inactive: [5] 0.064 | [3] 0.103 | [4] -0.122

PSMA3 (UniProt H0YJ03)
inactive: [1] 0.193 | [3] 0.119 | [4] 0.048 | [2] 0.034

PPP2R5B (UniProt Q15173)
Chain of UniProt Q15173 (Q15173 whole entry, looked up): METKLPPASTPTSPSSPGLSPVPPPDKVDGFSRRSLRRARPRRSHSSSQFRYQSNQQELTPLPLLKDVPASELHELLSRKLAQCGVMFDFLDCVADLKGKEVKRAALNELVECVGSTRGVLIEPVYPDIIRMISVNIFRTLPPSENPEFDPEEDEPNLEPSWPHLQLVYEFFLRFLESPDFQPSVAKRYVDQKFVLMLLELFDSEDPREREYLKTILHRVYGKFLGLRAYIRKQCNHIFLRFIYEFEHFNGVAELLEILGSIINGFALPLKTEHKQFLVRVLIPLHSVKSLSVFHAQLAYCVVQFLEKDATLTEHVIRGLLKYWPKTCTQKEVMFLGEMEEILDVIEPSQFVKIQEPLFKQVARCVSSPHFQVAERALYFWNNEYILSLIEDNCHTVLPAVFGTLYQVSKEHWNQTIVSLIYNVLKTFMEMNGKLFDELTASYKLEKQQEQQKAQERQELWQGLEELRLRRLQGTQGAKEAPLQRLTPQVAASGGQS
inactive: [5] -0.058 | [3] -0.098

PNN (UniProt Q9H307)
Chain of UniProt Q9H307 (Q9H307 whole entry, looked up): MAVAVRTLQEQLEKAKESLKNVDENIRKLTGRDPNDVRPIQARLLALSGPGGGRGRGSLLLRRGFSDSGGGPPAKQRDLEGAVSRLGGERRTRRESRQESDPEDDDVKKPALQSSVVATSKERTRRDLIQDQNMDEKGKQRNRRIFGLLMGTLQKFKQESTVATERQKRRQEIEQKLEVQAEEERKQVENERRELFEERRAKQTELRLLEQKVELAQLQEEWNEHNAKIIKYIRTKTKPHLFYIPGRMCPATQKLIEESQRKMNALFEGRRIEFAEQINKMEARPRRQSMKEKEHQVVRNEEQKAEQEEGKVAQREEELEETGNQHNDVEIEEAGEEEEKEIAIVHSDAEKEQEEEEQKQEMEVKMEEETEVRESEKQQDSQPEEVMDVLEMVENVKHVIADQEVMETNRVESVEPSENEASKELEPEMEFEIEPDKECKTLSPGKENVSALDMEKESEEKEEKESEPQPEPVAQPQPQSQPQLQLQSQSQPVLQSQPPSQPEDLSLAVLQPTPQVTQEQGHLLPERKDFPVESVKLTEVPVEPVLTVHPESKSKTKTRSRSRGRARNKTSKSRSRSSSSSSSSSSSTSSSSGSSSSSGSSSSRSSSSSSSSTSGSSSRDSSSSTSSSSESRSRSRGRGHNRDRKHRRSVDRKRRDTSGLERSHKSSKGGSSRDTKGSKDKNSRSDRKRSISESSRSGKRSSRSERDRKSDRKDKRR
inactive: [5] 0.084 | [1] 0.021 | [2] 0.012

POLA2 (UniProt Q14181)
Chain of UniProt Q14181 (Q14181 whole entry, looked up): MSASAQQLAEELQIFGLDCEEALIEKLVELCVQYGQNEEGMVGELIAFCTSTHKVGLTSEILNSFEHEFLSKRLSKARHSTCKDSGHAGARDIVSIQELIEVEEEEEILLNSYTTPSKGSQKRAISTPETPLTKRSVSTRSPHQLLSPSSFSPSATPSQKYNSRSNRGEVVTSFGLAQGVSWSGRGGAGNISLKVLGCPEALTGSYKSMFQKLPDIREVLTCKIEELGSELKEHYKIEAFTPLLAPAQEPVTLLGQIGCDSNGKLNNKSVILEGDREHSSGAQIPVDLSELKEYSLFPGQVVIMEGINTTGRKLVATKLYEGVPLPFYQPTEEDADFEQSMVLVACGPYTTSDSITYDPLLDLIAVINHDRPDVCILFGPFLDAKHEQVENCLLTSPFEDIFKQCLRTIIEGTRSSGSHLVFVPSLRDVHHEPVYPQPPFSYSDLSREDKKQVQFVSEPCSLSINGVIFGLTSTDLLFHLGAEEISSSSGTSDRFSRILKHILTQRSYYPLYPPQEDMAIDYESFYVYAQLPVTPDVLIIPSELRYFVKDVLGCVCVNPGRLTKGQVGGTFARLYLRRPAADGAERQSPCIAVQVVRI
inactive: [5] -0.023 | [1] 0.048 | [3] 0.114 | [4] -0.006 | [2] 0.034

PHC3 isoform 7 (UniProt Q8NDX5)
Chain of UniProt Q8NDX5 (Q8NDX5 whole entry, looked up): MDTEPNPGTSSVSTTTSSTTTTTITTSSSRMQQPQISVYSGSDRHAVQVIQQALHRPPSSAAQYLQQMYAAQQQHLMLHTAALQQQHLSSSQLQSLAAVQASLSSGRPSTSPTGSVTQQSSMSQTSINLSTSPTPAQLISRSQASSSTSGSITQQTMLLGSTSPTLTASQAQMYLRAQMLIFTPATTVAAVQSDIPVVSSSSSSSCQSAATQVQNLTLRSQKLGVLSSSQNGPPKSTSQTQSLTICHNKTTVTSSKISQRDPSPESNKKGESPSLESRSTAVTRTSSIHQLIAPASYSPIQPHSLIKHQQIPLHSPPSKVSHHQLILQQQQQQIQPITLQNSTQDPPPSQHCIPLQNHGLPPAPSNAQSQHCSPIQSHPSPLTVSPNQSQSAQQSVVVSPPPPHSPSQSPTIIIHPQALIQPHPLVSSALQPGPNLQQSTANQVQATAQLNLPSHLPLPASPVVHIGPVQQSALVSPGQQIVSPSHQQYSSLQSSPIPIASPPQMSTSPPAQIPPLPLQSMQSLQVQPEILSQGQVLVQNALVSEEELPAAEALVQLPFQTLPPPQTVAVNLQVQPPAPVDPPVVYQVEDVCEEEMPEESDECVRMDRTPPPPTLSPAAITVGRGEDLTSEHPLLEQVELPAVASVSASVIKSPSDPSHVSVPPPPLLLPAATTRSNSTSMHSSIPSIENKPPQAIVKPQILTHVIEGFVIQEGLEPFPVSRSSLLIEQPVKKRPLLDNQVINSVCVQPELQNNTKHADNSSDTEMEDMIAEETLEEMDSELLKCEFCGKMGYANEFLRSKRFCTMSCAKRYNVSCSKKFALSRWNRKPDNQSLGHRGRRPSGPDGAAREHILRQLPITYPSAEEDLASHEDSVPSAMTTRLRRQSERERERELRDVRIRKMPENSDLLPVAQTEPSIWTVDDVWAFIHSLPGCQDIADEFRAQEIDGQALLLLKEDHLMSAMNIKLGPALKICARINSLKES
inactive: [5] -0.023 | [1] -0.025 | [2] -0.075

PDPK1 (UniProt O15530)
Chain of UniProt O15530 (O15530 whole entry, looked up): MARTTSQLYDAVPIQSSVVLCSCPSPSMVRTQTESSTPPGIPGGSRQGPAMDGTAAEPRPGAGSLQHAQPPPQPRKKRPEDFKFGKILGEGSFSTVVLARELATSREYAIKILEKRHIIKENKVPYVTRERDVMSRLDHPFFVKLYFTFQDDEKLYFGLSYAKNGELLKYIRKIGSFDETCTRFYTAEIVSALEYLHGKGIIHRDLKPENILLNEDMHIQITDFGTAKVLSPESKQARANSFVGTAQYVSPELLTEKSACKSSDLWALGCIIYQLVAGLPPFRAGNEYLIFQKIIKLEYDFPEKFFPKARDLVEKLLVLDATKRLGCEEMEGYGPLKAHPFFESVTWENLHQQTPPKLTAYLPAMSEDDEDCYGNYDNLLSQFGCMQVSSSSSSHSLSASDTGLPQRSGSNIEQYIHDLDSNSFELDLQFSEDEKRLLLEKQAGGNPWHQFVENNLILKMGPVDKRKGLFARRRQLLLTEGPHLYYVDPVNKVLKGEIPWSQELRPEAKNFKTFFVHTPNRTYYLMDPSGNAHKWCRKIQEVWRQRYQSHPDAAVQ
inactive: [1] 0.065 | [3] 0.014 | [4] -0.038 | [2] -0.018
